Data: publication PMC5540273 (PLoS ONE, 2017)

Key:
Details in all cases: concentration: 1 μM, replicates: in singlicate; n = 1
ACVR1B = system: ACVR1B
ACVR1 = system: ACVR1
ACVR2A = system: ACVR2A
ACVR2B = system: ACVR2B
ACVRL1 = system: ACVRL1
ADCK3 = system: T1, ADCK3
T1 construct: gene CABC1

ADCK4 = system: ADCK4
AKT1 = system: AKT1
AKT2 = system: AKT2
AKT3 = system: AKT3
ALK = system: ALK
AMPK-alpha1 = system: T2, AMPK-alpha1
T2 construct: gene PRKAA1

AMPK-alpha2 = system: T3, AMPK-alpha2
T3 construct: gene PRKAA2

ANKK1 = system: ANKK1
ARK5 = system: T4, ARK5
T4 construct: gene NUAK1

ASK1 = system: T5, ASK1
T5 construct: gene MAP3K5

ASK2 = system: T6, ASK2
T6 construct: gene MAP3K6

AURKA = system: AURKA
AURKB = system: AURKB
AURKC = system: AURKC
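Also: KINOMEscan kinase panel screen.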

SMILES | %Inh (ACVR1B) [%] | %Inh (ACVR1) [%] | %Inh (ACVR2A) [%] | %Inh (ACVR2B) [%] | %Inh (ACVRL1) [%] | %Inh (ADCK3) [%] | %Inh (ADCK4) [%] | %Inh (AKT1) [%] | %Inh (AKT2) [%] | %Inh (AKT3) [%] | %Inh (ALK) [%] | %Inh (AMPK-alpha1) [%] | %Inh (AMPK-alpha2) [%] | %Inh (ANKK1) [%] | %Inh (ARK5) [%] | %Inh (ASK1) [%] | %Inh (ASK2) [%] | %Inh (AURKA) [%] | %Inh (AURKB) [%] | %Inh (AURKC) [%]
COc1ccc(CNC(=O)NC2CCN(c3ccnc(Nc4ccc(F)cc4)n3)C2)cc1 (stereo not drawn) [GSK1379706] | 0 | 49 | 0 | 5 | 0 | 29 | 48 | 0 | 0 | 0 | 0 | 0 | 0 | 8 | 16 | 11 | 0 | 35 | 20 | 19
CCS(=O)c1ccc(-c2coc3ccc(-c4nnc(C)o4)cc23)cc1 (stereo not drawn) | 0 | 5 | 0 | 0 | 6 | 5 | 0 | 0 | 0 | 0 | 5 | 26 | 1 | 30 | 0 | 0 | 0 | 16 | 1 | 0
Cn1c(=O)c(F)c(Nc2ccc(I)cc2F)c2c(=O)n(OC[C@H](O)CO)cnc21 | 0 | 14 | 29 | 28 | 1 | 21 | 0 | 15 | 0 | 0 | 0 | 0 | 13 | 0 | 0 | 0 | 0 | 0 | 9 | 30
CCCC(=O)Nc1n[nH]c2ncc(-c3cccc4ccccc34)cc12 [SB-642057] | 0 | 26 | 0 | 9 | 59 | 5 | 5 | 0 | 39 | 0 | 29 | 37 | 19 | 7 | 6 | 9 | 9 | 6 | 24 | 16
CCn1c(-c2ccoc2)nc2cnccc21 [SB-733887] | 0 | 15 | 0 | 18 | 0 | 10 | 20 | 0 | 14 | 0 | 31 | 10 | 9 | 0 | 0 | 23 | 5 | 16 | 45 | 10
Cc1c(Cn2c(C)nn3c(=O)cc(N4CCO[C@H](C)C4)nc23)cccc1C(F)(F)F [GSK2373690] | 0 | 2 | 3 | 0 | 0 | 22 | 24 | 0 | 6 | 28 | 22 | 0 | 27 | 0 | 2 | 11 | 15 | 0 | 27 | 30
O=C(Nc1n[nH]c2cc(-c3ccccc3F)ccc12)C1CC1 [SB-733371] | 1 | 32 | 38 | 48 | 0 | 0 | 0 | 0 | 0 | 7 | 0 | 0 | 0 | 10 | 0 | 0 | 0 | 16 | 51 | 46
CCn1c(-c2nonc2N)nc2ccccc21 [SB-693162/GW549034] | 1 | 0 | 0 | 0 | 0 | 4 | 0 | 0 | 1 | 0 | 0 | 7 | 0 | 51 | 3 | 16 | 2 | 27 | 37 | 0
COc1ccc(-n2cnc3c(N)ncnc32)cc1 [SKF-97236] | 21 | 7 | 35 | 32 | 10 | 0 | 0 | 0 | 1 | 11 | 0 | 16 | 20 | 17 | 0 | 0 | 0 | 0 | 16 | 63
COc1ccc(Nc2nccc(N3CCC(NS(=O)(=O)c4ccc(NC(C)=O)cc4)C3)n2)cc1 (stereo not drawn) [GSK1379729] | 3 | 34 | 32 | 22 | 8 | 9 | 38 | 0 | 7 | 0 | 16 | 20 | 17 | 8 | 25 | 7 | 9 | 7 | 14 | 30
O=C(NCc1cccs1)c1cc(C(=O)c2c(Cl)cccc2Cl)c[nH]1 [GW823670] | 12 | 0 | 0 | 0 | 5 | 0 | 0 | 0 | 0 | 0 | 0 | 8 | 0 | 0 | 0 | 19 | 0 | 0 | 9 | 1
Cc1ccc(-c2ccc3c(ccc4sc5c(c43)NC[C@@H](C)N=C5N(C)C)n2)cn1 | 0 | 0 | 0 | 0 | 12 | 0 | 0 | 0 | 0 | 0 | 4 | 0 | 0 | 0 | 0 | 0 | 0 | 0 | 0 | 0
O=C(NCCNc1ccnc(Nc2ccc(F)cc2)n1)Nc1ccc2c(c1)OCO2 [GSK1379882] | 0 | 0 | 0 | 0 | 0 | 9 | 23 | 0 | 0 | 0 | 24 | 0 | 2 | 18 | 11 | 14 | 0 | 28 | 0 | 36
Nc1n[nH]c2ncc(-c3ccccc3)cc12 [SB-517081] | 0 | 8 | 0 | 5 | 0 | 7 | 19 | 0 | 12 | 0 | 38 | 0 | 0 | 28 | 2 | 0 | 0 | 21 | 64 | 27
COc1cccc(C2=C(N(C)c3ccccc3)C(=O)NC2=O)c1 [SB-334865] | 0 | 28 | 0 | 3 | 0 | 4 | 21 | 0 | 13 | 0 | 24 | 6 | 13 | 0 | 1 | 18 | 0 | 11 | 32 | 0
Cc1nnc(-c2ccc(C)c(-c3ccc(C(=O)O)cc3)c2)o1 [GW608005] | 0 | 4 | 0 | 0 | 0 | 0 | 0 | 0 | 6 | 0 | 1 | 0 | 0 | 0 | 11 | 0 | 0 | 0 | 0 | 6
Nc1nccc2scc(-c3ccc4c(c3)CCN4C(=O)Cc3ccccc3)c12 [GSK2576924] | 0 | 10 | 42 | 0 | 0 | 13 | 0 | 0 | 11 | 0 | 0 | 0 | 21 | 21 | 9 | 6 | 0 | 9 | 16 | 25
COc1ccc(-c2coc3ccc(-c4nnc(SCc5cccc(C#N)c5)o4)cc23)cc1 | 6 | 6 | 0 | 0 | 0 | 21 | 0 | 0 | 2 | 0 | 0 | 7 | 0 | 19 | 16 | 9 | 6 | 22 | 12 | 0
Cl.NS(=O)(=O)c1cccc(Nc2cc(-c3ccc(F)cc3)n[nH]2)c1 [GW824645] | 0 | 0 | 0 | 0 | 0 | 0 | 0 | 0 | 0 | 0 | 0 | 0 | 18 | 0 | 0 | 0 | 0 | 4 | 29 | 0
COc1cccc(C2=C(Nc3cccc(C(=O)O)c3)C(=O)NC2=O)c1 [SB-390770] | 18 | 15 | 17 | 40 | 4 | 0 | 8 | 2 | 0 | 0 | 0 | 45 | 16 | 70 | 0 | 5 | 4 | 21 | 31 | 14
Cl.c1ccc(Cn2cnc3cc(Nc4ncnc5ccccc45)ccc32)cc1 [GW272142] | 0 | 17 | 0 | 2 | 0 | 13 | 34 | 0 | 3 | 0 | 21 | 0 | 0 | 0 | 0 | 4 | 2 | 0 | 19 | 14
